# Source: PubChem BioAssay AID485353 (National Center for Advancing Translational Sciences (NCATS), 2010)
# Hit rate of the full screen: of about 330,000 compounds, about 610 (0.18%) were called active. Not shown: some 2% with an inconclusive outcome. Calls follow the shape of the full dose curve. Shown is part of a subset that was picked to be rich in actives. Where a call stands in place of a potency, no number is given.
# Test: qHTS of Yeast-based Assay for SARS-CoV PLP; also: nearly all actives have a fitted effect of over 55% in size
# Conditions: S. cerevisiae expressing SARS-CoV PLpro; Potency: growth rescue; series mostly up to 32.9 µM
# Potency is read from the fitted curve at half-maximal effect.
row,SMILES,Potency
1,O=C(C(NS(=O)(=O)c1cccc2nsnc12)c1ccccc1)N1CCN(c2ccccc2)CC1 (stereo not given),inactive
2,O=C(Cn1cnc2c(nnn2-c2ccccc2)c1=O)N1CCC(Cc2ccccc2)CC1,inactive
3,CC(C)(Oc1ccc(Cl)cc1)C(=O)OCC(=O)NCCc1ccc(S(N)(=O)=O)cc1,inactive
4,CCN(C(=O)c1ccc(Br)cc1)c1ccccc1,inactive
5,N#Cc1ccc(C2=CC(=O)C[C@H](c3ccc(Cl)cc3)C2)cc1,inactive
6,Cc1nc2ccc(C(=O)N/N=C/c3ccc(O)cc3)cc2[nH]1,inactive
7,CC1CCCCC1NC(=O)/C(C#N)=C/C=C/c1ccccc1[N+](=O)[O-] (stereo not given),inactive
8,Cc1ccc(NC(=O)COc2ccc(-n3ccnc3)cc2)cc1Cl,inactive
9,COc1cccc(/C=N/NC(=O)c2[nH]nc3c2CCc2ccccc2-3)c1O,6.31 µM (active)
10,Cc1cc(OC(=O)c2ccccc2Cl)ccc1N1C(=O)CCC1=O,inactive
11,Cn1c(=O)n(C)c2cc(CNc3ccc(N4CCOCC4)c(C(=O)O)c3)ccc21,inactive
12,CCN(CC)S(=O)(=O)c1ccc2nc(CSc3nnnn3-c3ccc(O)cc3)[nH]c2c1,inactive
13,COc1ccccc1N1CCN(C(CNC(=O)Oc2ccccc2)c2cccnc2)CC1 (stereo not given),inactive
14,CC1(C)CN=C(N2CCN(c3ncnc4sc5c(c34)CCCC5)CC2)S1,inactive
15,CC(C)C(C)NC(=O)COc1nc2ccccc2nc1N(C)C1CCCCC1 (stereo not given),inactive
16,O=C(CN1C(=O)/C(=C\c2ccc(C(F)(F)F)cc2)Sc2ccccc21)NCc1ccco1,12.6 µM (active)
17,CCOC(=O)C1C(=O)OC2(CCCC2)C1C(=O)OCC (stereo not given),inactive
18,CCN(CC)c1ccc(/C=N/Nc2nc(C)cc(C)n2)c(O)c1,5.01 µM (active)
19,CC(C)CCNC(=O)C1CCCN(S(=O)(=O)c2ccc(F)cc2)C1 (stereo not given),inactive
20,CC(=O)Nc1cccc2c1[n+]([O-])c(C)c(C)[n+]2[O-],inactive
21,COc1cccc(NC(=O)c2ccccc2N(Cc2ccccc2)S(C)(=O)=O)c1,inactive
22,CC1CN(C(=S)Nc2ccccc2F)CC(C)O1 (stereo not given),inactive
23,CCOC(=O)c1c(N)sc2c1CCCC2=O,inactive
24,COc1ccc(N(CCC(=O)NCCc2ccccc2)S(=O)(=O)c2ccc(C)cc2C)cc1,inactive
25,CCCCc1ccc(NC(=O)CN2C(=O)NC(Cc3ccccc3)C2=O)cc1 (stereo not given),inactive
